Assay results taken from PubChem BioAssay (NCI).
Compounds without any hit were thinned out: in the full panel of roughly 83,000, 20% have a hit.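 48-hour exposure, single concentration, 96-well plates; percent growth endpoint where 0 means no net growth. Active: below 10.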 Activity calls are given as the source filed them.

test system: HOP-92 NSCLC; test: NCI-60 one-dose screen, 48 h (100 = growth as untreated, 0 = no growth, -100 = all killed); details: 10 µM unless noted

SMILES	growth
O=S(=O)(NCCCNc1cc(-c2cn(-c3ccccc3)nc2-c2cccc(O)c2)ccn1)c1cccc2ccccc12	11.8% (inactive)
O=C(NCCCN1CCN(CCCNC(=O)C2CCCCC2)CC1)C1CCCCC1	70.5% (inactive)
CCN(Cc1ccc(CN(CC)C(=O)C(Cl)(Cl)Cl)cc1)C(=O)C(Cl)(Cl)Cl	33.1% (inactive)
CCOC(=O)CC(C#N)(CC(=O)OCC)C(=O)OCC	68% (inactive)
COc1ncc(-c2ccc3ncnc(Nc4cccc(Cl)c4)c3c2)cc1NS(=O)(=O)C1CC1	-7.31% (active)
Cc1cc(C)c(S(=O)(=O)N2CCN(c3cc4c(cc3F)c(=O)c(C(=O)O)cn4C3CC3)CC2)c(C)c1	46.9% (inactive)
COc1ccc(/C=C/C(=O)OCC(=O)NNC(=O)c2ccccc2)cc1OC	79.3% (inactive)
O=C1c2ccccc2C(=O)c2c1oc1oc3c(c(=O)c21)c(=O)n(-c1ccccc1)c1ccccc31	80% (inactive)
O=C(Nc1ccc(Cl)cc1)c1cc(-c2ccc(F)cc2)c2sc(=O)[nH]c2n1	-24.2% (active)
CC(C)(C)c1ccc(S(=O)(=O)Oc2ccc3c4c(c(=O)oc3c2)CCCCC4)cc1	3.94% (active)
CCN(CC)CCSc1c2ccc(Cl)cc2nc2ccc(OC)cc12	82.3% (inactive)
Cc1ccc(OCCn2c(C)nn(-c3ccc(Cl)cc3)c2=O)cc1	84.1% (inactive)
O=C(CN1CCN(c2cc3c(cc2F)c(=O)c(C(=O)O)cn3C2CC2)CC1)Nc1ccc(C(=O)/C=C/c2ccc(Cl)cc2)cc1	95.8% (inactive)
CCC(c1ccc(OC)cc1)C(CC)c1ccc(OCC[N+](C)(C)C)cc1 (stereo not drawn)	9.93% (active)
O=C(C[N+](=O)[O-])c1ccc(Cl)cc1	101% (inactive)
O=C(CCC(=O)OC1CCCC1)OC1CCCC1	73.1% (inactive)
CCOC(=O)c1ccccc1NC(c1ccccc1)c1ccc2cccnc2c1O (stereo not drawn)	16.5% (inactive)
C/C(=C\c1csc(C)n1)[C@@H]1C[C@@H]2O[C@]2(C)CCC[C@H](C)[C@H](O)[C@@H](C)C(=O)C(C)(C)[C@@H](O)CC(=O)N1	-47.2% (active)
COc1ccc(C2CC(c3cccs3)=NN2c2ccc(S(=O)(=O)NC(=O)Nc3ccc(C)cc3)cc2)cc1 (stereo not drawn)	84.9% (inactive)
CCSc1nnc(NC(=O)COc2ccc(Cl)cc2C)s1	83.2% (inactive)
COc1cc(CNC(=O)CSc2nc3ccccc3c(=O)n2Cc2cc(OC)c(OC)c(OC)c2)cc(OC)c1OC	106% (inactive)
COc1ccc(NC(=S)/N=c2\oc3c(OC)cccc3cc2-c2cc3ccccc3[nH]2)cc1	-9.96% (active)
COc1ccc(C2=CC(c3ccc(Oc4ccnc5cc(Cl)ccc45)c(OC)c3)c3c(nc(OC)[nH]c3=O)N2)cc1 (stereo not drawn)	49.3% (inactive)
CCN(C(=O)c1cc2ncccc2[nH]1)[C@H]1CCC[C@@H](NCc2cccc(F)c2)C1	92.1% (inactive)
COc1ccc(/C=C/C(=O)/C=C/c2cc3ccc(Cl)cc3[nH]c2=O)cc1	103% (inactive)
CCc1c(C(=O)Nc2ccc3ccccc3c2)[nH]c(C)c1C(C)=O	92.3% (inactive)
Cc1cnc(NC(=O)C(Cc2ccccc2)NC(=O)c2ccccc2)s1 (stereo not drawn)	19.1% (inactive)
O=C1Nc2ccc(Br)cc2C1=N/C=c1\[nH]c(=O)/c(=C/c2ccc(Cl)cc2)s1	83.2% (inactive)
CC/C(=C(\c1ccc(O)cc1)c1ccc(OCCN(C)CCN(C)C(=O)CCC(=O)c2c(C)[nH]c(/C=C3\N=C(c4ccc[nH]4)C=C3OC)c2C)cc1)c1ccccc1	58.8% (inactive)

test system: NCI-H522 lung; test: as above; details: 10 µM unless noted

SMILES	growth
COc1ccc(S(=O)(=O)N2CCN(c3cc4c(cc3F)c(=O)c(C(=O)O)cn4C3CC3)CC2)c(OC)c1	91.4% (inactive)
CCC(C)NCC(=O)O (stereo not drawn)	78.7% (inactive)
O=C(O)Cc1ccc2c(c1)Cc1cccnc1O2	95.7% (inactive)
COc1cc(Cn2c(SCC(=O)Nc3ccc(Cl)cc3)nc3ccccc3c2=O)cc(OC)c1OC	40.9% (inactive)
CC(C)(C)OC(=O)N[C@@H](Cc1ccccc1)C(=O)N(Cc1ccccc1)C1(C(=O)NCc2ccccc2)CCN(Cc2ccccc2)CC1	43.7% (inactive)
COC(=O)C(CC(=O)c1ccc(-c2ccccc2)cc1)c1ccccc1 (stereo not drawn)	-0.151% (active)
C=C1C(=O)O[C@H]2[C@H]1CC/C(Cn1cc(-c3ccccc3C(F)(F)F)nn1)=C\CC[C@@]1(C)O[C@@H]21	-82.5% (active)
O=C(O)C(=Cc1c2ccccc2cc2ccccc12)C(=O)O	89.7% (inactive)
CN(C)c1nc(N)c(N=O)c(N)n1	106% (inactive)
CCCCCCC[C@@H](O)CC(=O)N[C@H](CCCCN)C(=O)N[C@H](Cc1c[nH]c2ccccc12)C(=O)NC(CCCCN)C(=O)N[C@H](CC(C)C)C(=O)N[C@H](Cc1ccccc1)C(=O)N[C@H](CCCCN)C(=O)N[C@H](CCCCN)C(=O)N[C@H](CC(C)C)C(=O)N1CCCC1C(=O)N[C@H](CCCCN)C(=O)N[C@H](Cc1ccccc1)C(=O)N[C@H](CC(C)C)C(=O)N[C@H](Cc1c[nH]cn1)C(=O)N[C@H](CC(C)C)C(=O)N[C@H](C)C(=O)N[C@H](CCCCN)C(=O)N[C@H](CCCCN)C(=O)N[C@H](Cc1ccccc1)C(=O)O (stereo partly drawn)	-48.8% (active)
O=S(=O)(NCCCNc1cc(-c2cn(-c3ccccc3)nc2-c2cccc(O)c2)ccn1)c1cccc2ccccc12	44.5% (inactive)
O=C(NCCCN1CCN(CCCNC(=O)C2CCCCC2)CC1)C1CCCCC1	95% (inactive)
CCN(Cc1ccc(CN(CC)C(=O)C(Cl)(Cl)Cl)cc1)C(=O)C(Cl)(Cl)Cl	74% (inactive)
CCOC(=O)CC(C#N)(CC(=O)OCC)C(=O)OCC	114% (inactive)
COc1ncc(-c2ccc3ncnc(Nc4cccc(Cl)c4)c3c2)cc1NS(=O)(=O)C1CC1	12.2% (inactive)
Cc1cc(C)c(S(=O)(=O)N2CCN(c3cc4c(cc3F)c(=O)c(C(=O)O)cn4C3CC3)CC2)c(C)c1	67.3% (inactive)
COc1ccc(/C=C/C(=O)OCC(=O)NNC(=O)c2ccccc2)cc1OC	104% (inactive)
O=C1c2ccccc2C(=O)c2c1oc1oc3c(c(=O)c21)c(=O)n(-c1ccccc1)c1ccccc31	19.4% (inactive)
O=C(Nc1ccc(Cl)cc1)c1cc(-c2ccc(F)cc2)c2sc(=O)[nH]c2n1	3.59% (active)
CC(C)(C)c1ccc(S(=O)(=O)Oc2ccc3c4c(c(=O)oc3c2)CCCCC4)cc1	-14.1% (active)

SMILES	growth
CCN(CC)CCSc1c2ccc(Cl)cc2nc2ccc(OC)cc12	-24.9% (active)
Cc1ccc(OCCn2c(C)nn(-c3ccc(Cl)cc3)c2=O)cc1	106% (inactive)
O=C(CN1CCN(c2cc3c(cc2F)c(=O)c(C(=O)O)cn3C2CC2)CC1)Nc1ccc(C(=O)/C=C/c2ccc(Cl)cc2)cc1	47.7% (inactive)
CCC(c1ccc(OC)cc1)C(CC)c1ccc(OCC[N+](C)(C)C)cc1 (stereo not drawn)	35% (inactive)
O=C(C[N+](=O)[O-])c1ccc(Cl)cc1	109% (inactive)
O=C(CCC(=O)OC1CCCC1)OC1CCCC1	79.8% (inactive)
CCOC(=O)c1ccccc1NC(c1ccccc1)c1ccc2cccnc2c1O (stereo not drawn)	-1.69% (active)
C/C(=C\c1csc(C)n1)[C@@H]1C[C@@H]2O[C@]2(C)CCC[C@H](C)[C@H](O)[C@@H](C)C(=O)C(C)(C)[C@@H](O)CC(=O)N1	-81.4% (active)
COc1ccc(C2CC(c3cccs3)=NN2c2ccc(S(=O)(=O)NC(=O)Nc3ccc(C)cc3)cc2)cc1 (stereo not drawn)	91.5% (inactive)
CCSc1nnc(NC(=O)COc2ccc(Cl)cc2C)s1	94.4% (inactive)
COc1cc(CNC(=O)CSc2nc3ccccc3c(=O)n2Cc2cc(OC)c(OC)c(OC)c2)cc(OC)c1OC	81.2% (inactive)
COc1ccc(NC(=S)/N=c2\oc3c(OC)cccc3cc2-c2cc3ccccc3[nH]2)cc1	86.3% (inactive)
COc1ccc(C2=CC(c3ccc(Oc4ccnc5cc(Cl)ccc45)c(OC)c3)c3c(nc(OC)[nH]c3=O)N2)cc1 (stereo not drawn)	75.7% (inactive)
CCN(C(=O)c1cc2ncccc2[nH]1)[C@H]1CCC[C@@H](NCc2cccc(F)c2)C1	89.8% (inactive)
COc1ccc(/C=C/C(=O)/C=C/c2cc3ccc(Cl)cc3[nH]c2=O)cc1	82.3% (inactive)
CCc1c(C(=O)Nc2ccc3ccccc3c2)[nH]c(C)c1C(C)=O	68.7% (inactive)
Cc1cnc(NC(=O)C(Cc2ccccc2)NC(=O)c2ccccc2)s1 (stereo not drawn)	63.9% (inactive)
O=C1Nc2ccc(Br)cc2C1=N/C=c1\[nH]c(=O)/c(=C/c2ccc(Cl)cc2)s1	89.3% (inactive)
CC/C(=C(\c1ccc(O)cc1)c1ccc(OCCN(C)CCN(C)C(=O)CCC(=O)c2c(C)[nH]c(/C=C3\N=C(c4ccc[nH]4)C=C3OC)c2C)cc1)c1ccccc1	81.9% (inactive)
